Data published in PubChem BioAssay (Tox21).
Unmarked numbers belong to inactive results. Results filed as inconclusive are left out. A call without a number means that no potency is given here. Activity calls are given as the source filed them. Unless noted, the call rests on the fitted dose curve.

Columns and labels:
[1] = Nuclear factor erythroid 2-related factor 2/antioxidant responsive element (Nrf2/ARE) small molecule agonists: qHTS cell viability counter screen in human keratinocytes (AID 1919968; active means well fitted curve in the direction sought with a large enough effect in the repeat runs; an effect the other way counts as inactive or inconclusive; further: nearly all actives have a fitted effect of over 55% in size)
In short: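 KeratinoSens cells (HaCaT keratinocytes stably carrying an ARE-luciferase reporter) were seeded at 1,500 cells/well and rested 5 h at 37 C/5% CO2. They were then exposed to compounds in DMSO for 23 h. Viability was read by CellTiter-Fluor fluorescence after 1 h.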

[2] = Nuclear factor erythroid 2-related factor 2/antioxidant responsive element (Nrf2/ARE) small molecule agonists: luciferase reporter gene qHTS assay in human keratinocytes (AID 1919969); further: nearly all actives have a fitted effect of over 35% in size; further: potency means the concentration at half of the fitted maximal effect
[3] = target: Gonadotropin-releasing hormone receptor (Homo sapiens) (UniProt P30968); test: Human gonadotropin-releasing hormone receptor (GnRHR) small molecule agonists, calcium flux assay in GnRHR-HEK293 cells (AID 1920063); further: nearly all actives have a fitted effect of over 35% in size
In short: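 HEK293 cells stably expressing human GnRHR were plated 18 h at 37 °C, loaded with calcium dye 1 h at 37 °C, then given compound in agonist mode; fluorescence (Ex/Em 480/540) read kinetically for 3 min at 1 s intervals.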

[4] = G protein-coupled receptor (GPCR) small molecule agonists, calcium flux assay: HEK293 wild type cell line counter screen (AID 1920065)
In short: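 Cells were plated and cultured 18 h at 37 C/5% CO2, then loaded with calcium dye for 1 h at 37 C. Compounds in DMSO were pin-transferred in agonist mode, and fluorescence (Ex/Em 480/540) was read kinetically for 3 min at 1 s intervals.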

[5] = p53 small molecule agonists, cell-based qHTS assay with human liver microsomes (AID 1963577);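 further: p53 response element beta-lactamase reporter cells with liver microsomes plus NADPH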
In short: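 16 h, 37 C exposure of p53RE-bla cells to compounds with human liver microsomes and NADPH (0.5 mg/mL final each); detection via LiveBLAzer mixture, 2 h dark at room temperature.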

[6] = p53 small molecule agonists, cell-based qHTS assay with rat liver microsomes (AID 1963578)
In short: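 With rat liver microsomes and NADPH present (0.5 mg/mL final each), p53RE-bla cells are treated with compound for 16 h at 37 C. LiveBLAzer detection mixture is then applied for 2 h at room temperature in the dark.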

[7] = p53 small molecule agonists, cell-based qHTS assay with human liver microsomes: qHTS cell viability counter screen (AID 1963579); further: nearly all actives have a fitted effect of over 45% in size
In short: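 In this multiplexed counter screen, the reporter plates were subsequently treated with CellTiter-Glo so that cell viability, reflected by luminescence, could be recorded for p53RE-bla cells dosed 16 h with compounds under microsomal activation (HLM and NADPH).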

[8] = p53 small molecule agonists, cell-based qHTS assay with rat liver microsomes: qHTS cell viability counter screen (AID 1963580); further: nearly all actives have a fitted effect of over 45% in size
In short: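 p53RE-bla HCT-116 cells (4,000/well) rested 5 h at 37 C, then given Tox21 compounds in DMSO with rat liver microsomes (0.5 mg/mL final) plus NADPH (0.5 mg/mL final) for 16 h at 37 C. Viability read by CellTiter-Glo luminescence after 30 min at room temperature.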

[9] = p53 small molecule agonists, cell-based qHTS assay: qHTS cell viability counter screen (AID 1963581); further: nearly all actives have a fitted effect of over 45% in size
In short: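 p53RE-bla HCT-116 cells were exposed to compounds for 16 h at 37 C; after the beta-lactamase FRET read in the same wells, CellTiter-Glo was added and luminescence (intracellular ATP) read after 30 min at room temperature.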

[10] = p53 small molecule agonists, cell-based qHTS assay (AID 1963582; active means well fitted activation curve with a large enough effect in the signal ratio in the repeat runs, not every such curve was filed as active; the % refers to the signal ratio)
In short: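 p53RE-bla beta-lactamase reporter cells rested 5 h at 37 C/5% CO2, then received compounds in DMSO by pin transfer and were incubated 16 h at 37 C. LiveBLAzer B/G FRET substrate was loaded for 2 h at room temperature before fluorescence reading.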

[11] = target: 5-hydroxytryptamine receptor 2A (Homo sapiens) (UniProt P28223); test: 5-hydroxytryptamine receptor 2A (HTR2A) small molecule agonists, cell-based qHTS assay (AID 1963587); further: nearly all actives have a fitted effect of over 30% in size
In short: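 HTR2A-CHO cells, plated 18 h at 37 C/5% CO2, dye-loaded 1 h at 37 C; compounds in DMSO added by pin tool (agonist mode). Intracellular calcium flux read as kinetic fluorescence on FDSS over 2 min at 1 s intervals.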

[12] = target: Muscarinic acetylcholine receptor M1 (Homo sapiens) (UniProt P11229); test: Cholinergic receptor muscarinic 1 (CHRM1) small molecule antagonists, cell-based qHTS assay (AID 1963588); further: nearly all actives have a fitted effect of over 40% in size
In short: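 CHRM1-CHO calcium-flux assay, antagonist mode. Cells were seeded 18 h, dye-loaded 1 h at 37 C and given compound for 5 min at RT, then acetylcholine was added at 50nM. FDSS fluorescence was read 3 min; 15 concentrations, three runs.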

[13] = target: Muscarinic acetylcholine receptor M1 (Homo sapiens) (UniProt P11229); test: Cholinergic receptor muscarinic 1 (CHRM1) small molecule agonists, cell-based qHTS assay (AID 1963589); further: nearly all actives have a fitted effect of over 35% in size
In short: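 CHO cells stably expressing human CHRM1, seeded 18 h at 37 C/5% CO2, dye-loaded 1 h at 37 C, then given compound in agonist mode; intracellular calcium fluorescence read kinetically at 1 s intervals. Fifteen concentrations, three independent runs.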

[14] = cAMP Responsive Elements (CRE) small molecule agonists, cell-based qHTS assay (AID 1963590)
In short: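 CRE-bla HEK 293T cells in DMEM with 10% dialyzed FBS, NEAA, pyruvate and 25 mM HEPES were plated 18 h at 37 C/5% CO2, then exposed to compounds in DMSO for 3 h before LiveBLAzer B/G FRET substrate addition.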

[15] = cAMP Responsive Elements (CRE) small molecule antagonists, cell-based qHTS assay (AID 1963591; active means well fitted inhibition curve with a large enough effect in the signal ratio in the repeat runs, not every such curve was filed as active; the % refers to the signal ratio)
In short: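 CRE-bla HEK293T cells were plated 18 h at 37 °C/5% CO2, pinned with compound in DMSO, then stimulated with NKH477 at 0.25 uM final for 3 h. LiveBLAzer B/G FRET substrate was added and plates incubated 2 h at room temperature.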

[16] = target: D(2) dopamine receptor (Homo sapiens) (UniProt P14416); test: Dopamine D2 receptor (DRD2) small molecule antagonists, cell-based qHTS assay (AID 1963595; active means well fitted inhibition curve with a large enough effect in the signal ratio in the repeat runs, with a control signal flat; the % refers to the signal ratio)
In short: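 Antagonist mode in DRD2-HEK293 cells: after compound addition with 0.1 mM Ro20-1724, cells received quinpirole (12 nM) and NKH477 (200 nM) for 30 min at room temperature; HTRF cAMP read after 1 h detection.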

[17] = target: KiSS-1 receptor (Homo sapiens) (UniProt Q969F8); test: Human kisspeptin (KISS1R) small molecule agonists, calcium flux assay in KISS1R-HEK293 cells (AID 1920064; active means well fitted curve in the direction sought with a large enough effect in the repeat runs; an effect the other way counts as inactive or inconclusive)
In short: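 HEK293 cells stably expressing human KISS1R were plated 18 h at 37 °C, loaded with calcium dye for 1 h at 37 °C, then given compound by pin tool. Fluorescence (Ex/Em 480/540) was read kinetically for 3 min.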

[18] = target: 5-hydroxytryptamine receptor 2A (Homo sapiens) (UniProt P28223); test: 5-hydroxytryptamine receptor 2A (HTR2A) small molecule antagonists, cell-based qHTS assay (AID 1963586); further: nearly all actives have a fitted effect of over 45% in size
In short: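 Antagonist-mode intracellular calcium assay: DOI (4 nM) added after 5 min compound pre-incubation at room temperature to dye-loaded HTR2A-CHO cells. Fluorescence followed for 3 min, sampled every second.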

[19] = target: Beta-2 adrenergic receptor (Homo sapiens) (UniProt P07550); test: Adrenergic beta2 receptor (ADRB2) small molecule antagonists, cell-based qHTS assay (AID 1963592); further: series mostly up to about 92 µM; nearly all actives have a fitted effect of over 50% in size
In short: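 Cells (CHO, stable ADRB2 overexpression) incubated 18-20hr at 37C; compounds added from DMSO; agonist mix (1nM isoproterenol, 100uM IBMX, 25uM Ro-20-1724) added; 0.5hr RT; d2-cAMP and anti-cAMP-cryptate added; 1hr RT; 665/615 nm read.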

[20] = target: D(2) dopamine receptor (Homo sapiens) (UniProt P14416); test: Dopamine D2 receptor (DRD2) small molecule agonists, cell-based qHTS assay (AID 1963594); further: nearly all actives have a fitted effect of over 35% in size
In short: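 HEK293 cells stably expressing DRD2 were cultured 24 h at 37 C, then given Ro20-1724 (0.1 mM final) and compounds for 10 min at room temperature. NKH477 (200nM) was then added for 30 min. cAMP was read by HTRF.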

Chain of Gonadotropin-releasing hormone receptor (Homo sapiens) (P30968 whole entry, looked up): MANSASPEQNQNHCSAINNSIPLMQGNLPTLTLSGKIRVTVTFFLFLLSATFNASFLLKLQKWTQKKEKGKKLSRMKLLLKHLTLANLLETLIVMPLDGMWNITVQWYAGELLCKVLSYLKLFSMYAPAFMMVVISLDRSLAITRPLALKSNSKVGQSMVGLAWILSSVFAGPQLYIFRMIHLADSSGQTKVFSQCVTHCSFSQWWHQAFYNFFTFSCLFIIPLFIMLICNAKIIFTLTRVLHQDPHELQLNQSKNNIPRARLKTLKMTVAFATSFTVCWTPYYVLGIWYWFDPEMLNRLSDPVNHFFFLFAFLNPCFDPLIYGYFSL
Chain of 5-hydroxytryptamine receptor 2A (Homo sapiens) (P28223 whole entry, looked up): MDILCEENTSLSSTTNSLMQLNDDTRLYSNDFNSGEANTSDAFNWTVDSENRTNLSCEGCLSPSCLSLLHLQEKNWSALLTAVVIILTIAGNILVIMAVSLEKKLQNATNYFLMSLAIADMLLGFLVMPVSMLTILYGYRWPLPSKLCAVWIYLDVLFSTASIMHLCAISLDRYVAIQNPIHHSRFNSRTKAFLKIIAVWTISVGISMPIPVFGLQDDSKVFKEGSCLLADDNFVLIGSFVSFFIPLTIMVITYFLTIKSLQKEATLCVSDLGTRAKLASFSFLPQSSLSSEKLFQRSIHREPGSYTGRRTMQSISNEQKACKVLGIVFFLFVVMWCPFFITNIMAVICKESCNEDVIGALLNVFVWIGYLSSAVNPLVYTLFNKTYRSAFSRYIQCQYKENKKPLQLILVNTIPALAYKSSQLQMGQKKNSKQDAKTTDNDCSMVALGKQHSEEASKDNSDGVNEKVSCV
Chain of D(2) dopamine receptor (Homo sapiens) (P14416 whole entry, looked up): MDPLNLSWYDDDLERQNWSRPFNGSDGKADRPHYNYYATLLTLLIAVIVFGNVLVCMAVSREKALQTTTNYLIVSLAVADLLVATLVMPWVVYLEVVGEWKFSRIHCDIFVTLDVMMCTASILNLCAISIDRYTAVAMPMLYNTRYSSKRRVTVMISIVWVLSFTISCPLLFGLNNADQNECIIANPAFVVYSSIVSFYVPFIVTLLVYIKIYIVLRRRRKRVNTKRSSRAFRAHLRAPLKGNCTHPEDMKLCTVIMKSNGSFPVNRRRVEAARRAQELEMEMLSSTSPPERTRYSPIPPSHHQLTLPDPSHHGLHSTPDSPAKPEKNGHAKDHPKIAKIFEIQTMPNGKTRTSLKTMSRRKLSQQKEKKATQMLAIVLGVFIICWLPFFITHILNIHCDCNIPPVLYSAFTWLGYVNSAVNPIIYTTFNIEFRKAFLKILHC
Chain of Muscarinic acetylcholine receptor M1 (Homo sapiens) (P11229 whole entry, looked up): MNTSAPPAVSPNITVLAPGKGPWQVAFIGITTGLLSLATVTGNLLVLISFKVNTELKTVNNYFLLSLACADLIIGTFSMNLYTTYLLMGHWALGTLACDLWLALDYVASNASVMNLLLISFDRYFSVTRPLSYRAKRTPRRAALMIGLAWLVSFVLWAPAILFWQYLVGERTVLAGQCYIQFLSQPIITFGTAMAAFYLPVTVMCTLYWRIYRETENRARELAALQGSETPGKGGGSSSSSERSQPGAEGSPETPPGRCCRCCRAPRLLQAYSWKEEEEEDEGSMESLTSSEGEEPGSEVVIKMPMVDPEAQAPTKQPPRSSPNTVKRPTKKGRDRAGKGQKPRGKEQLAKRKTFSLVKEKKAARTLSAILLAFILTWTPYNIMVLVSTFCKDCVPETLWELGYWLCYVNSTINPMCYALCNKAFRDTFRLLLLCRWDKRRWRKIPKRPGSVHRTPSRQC
Chain of KiSS-1 receptor (Homo sapiens) (Q969F8 whole entry, looked up): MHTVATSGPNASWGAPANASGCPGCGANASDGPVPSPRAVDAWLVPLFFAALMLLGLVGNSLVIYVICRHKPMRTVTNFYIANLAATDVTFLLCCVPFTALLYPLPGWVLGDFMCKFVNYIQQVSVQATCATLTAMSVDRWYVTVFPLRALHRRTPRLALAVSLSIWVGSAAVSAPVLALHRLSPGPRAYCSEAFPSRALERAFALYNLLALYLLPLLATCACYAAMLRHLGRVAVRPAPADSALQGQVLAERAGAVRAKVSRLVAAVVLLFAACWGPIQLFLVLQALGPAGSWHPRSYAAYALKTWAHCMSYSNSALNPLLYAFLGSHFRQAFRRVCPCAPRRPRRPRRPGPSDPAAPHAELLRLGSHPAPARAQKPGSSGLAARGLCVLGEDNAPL
Chain of Beta-2 adrenergic receptor (Homo sapiens) (P07550 whole entry, looked up): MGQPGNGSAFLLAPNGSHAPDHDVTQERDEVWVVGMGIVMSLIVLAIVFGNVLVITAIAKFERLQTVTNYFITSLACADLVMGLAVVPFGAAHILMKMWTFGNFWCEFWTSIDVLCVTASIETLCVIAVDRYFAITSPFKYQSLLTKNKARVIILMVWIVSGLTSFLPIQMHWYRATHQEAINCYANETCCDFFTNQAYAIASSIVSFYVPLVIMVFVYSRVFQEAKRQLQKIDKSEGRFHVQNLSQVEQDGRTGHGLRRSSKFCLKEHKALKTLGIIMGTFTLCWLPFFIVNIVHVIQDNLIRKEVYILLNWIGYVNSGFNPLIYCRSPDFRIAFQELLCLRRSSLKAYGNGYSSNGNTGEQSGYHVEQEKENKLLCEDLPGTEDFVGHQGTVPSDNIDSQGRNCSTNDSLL

## CC#Cc1cc(C)nc(Nc2ccccc2)n1
[1]
  Potency: inactive
[2]
  Potency: 48.5 µM (active)
[3]
  Potency: inactive
[4]
  Potency: inactive
[5]
  Potency: inactive
[6]
  Potency: inactive
[7]
  Potency: inactive
[8]
  Potency: inactive
[9]
  Potency: inactive
[10]
  Potency: inactive
[11]
  Potency: inactive
[12]
  Potency: inactive
[13]
  Potency: inactive
[14]
  Potency: inactive
[15]
  Potency: inactive
[16]
  Potency: inactive

## C[C@@H](N)[C@@H](O)c1ccccc1
[1]
  Potency: inactive
[2]
  Potency: inactive
[3]
  Potency: inactive
[17]
  Potency: inactive
[7]
  Potency: inactive
[8]
  Potency: inactive
[9]
  Potency: inactive
[18]
  Potency: inactive
[11]
  Potency: inactive
[12]
  Potency: inactive
[13]
  Potency: inactive
[14]
  Potency: inactive
[15]
  Potency: inactive
[19]
  Potency: inactive
[16]
  Potency: inactive

## C=CC(=O)N(C)C
[1]
  Potency: inactive
[2]
  Potency: inactive
[3]
  Potency: inactive
[17]
  Potency: inactive
[5]
  Potency: inactive
[6]
  Potency: inactive
[7]
  Potency: inactive
[8]
  Potency: inactive
[9]
  Potency: inactive
[18]
  Potency: inactive
[11]
  Potency: inactive
[12]
  Potency: inactive
[13]
  Potency: inactive
[19]
  Potency: inactive
[20]
  Potency: inactive
[16]
  Potency: inactive

## Clc1cc2c(cc1Cl)Oc1cc(Cl)c(Cl)cc1O2
[1]
  activity change, negative = cytotoxicity: 5.41% [at 0.349 µM]
[2]
  activity, positive = activation: 4.08% [at 0.349 µM]
[3]
  activity change: 1.13% [at 0.217 µM, stronger effect = higher value]
[17]
  activation: -3.37% [at 0.29 µM]
[5]
  activation: 0.165% [at 0.249 µM]
[6]
  activation: -1.51% [at 0.249 µM]
[7]
  activity change, negative = cytotoxicity: -6.87% [at 0.249 µM]
[8]
  activity change, negative = cytotoxicity: 0.149% [at 0.249 µM]
[9]
  activity change, negative = cytotoxicity: 1.19% [at 0.249 µM]
[14]
  activation: 0.0128% [at 0.349 µM]
[15]
  activity change, negative = inhibition: -0.651% [at 0.349 µM]
[20]
  activation: 0.882% [at 0.349 µM]
[16]
  activity change, negative = inhibition: -6.33% [at 0.348 µM]
